# Laboratory results published in PubChem BioAssay (Tox21).
# Values joined by “and” are separate entries in the source; they are usually repeats but may differ in a detail not shown here. Identical values can stand only once. Inconclusive results are not listed. Active and inactive are the calls of the source. Unless noted, calls follow the shape of the full dose curve.
# Test system: not listed separately
# Assay: qHTS assay to identify small molecule agonists of the estrogen related receptor signaling pathway with the pleiotropic PPARgamma coactivator (PGC) from Tox21 10K library (AID 1224842; active = well fitted activation curve with a large enough effect in the repeat runs; also: nearly all actives have a fitted effect of over 15% in size)
# Details: PGC/ERR reporter cell line, luciferase ONE-Glo, 18 h; series mostly up to 92.4 µM; activation: at the top concentration
# Summary of the method: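 PGC/ERR reporter cell line, 2,000 cells per well, incubated 6 h at 37 C before 23 nL compound in DMSO was added. After 18 h at 37 C, One-Glo luminescence read following 30 min at room temperature.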
# % is scaled to controls: 0 for no effect and ±100 for the full control effect; potency is read from the fitted curve at half-maximal effect.
Compound,activation,Potency
OCCN(CCO)c1nc(N2CCCCC2)c2nc(N(CCO)CCO)nc(N3CCCCC3)c2n1,-20.2% [at 42.5 µM] (inactive),
CSc1ccc(/C=C2/C(C)=C(CC(=O)O)c3cc(F)ccc32)cc1,-3.92% [at 42.5 µM] (inactive),
CC(C)c1ccc2c(c1)CC[C@H]1[C@](C)(CN)CCC[C@]21C,-20.2% (inactive),
COc1c(C)c2c(c(O)c1C/C=C(\C)CCC(=O)O)C(=O)OC2,-16.4% [at 42.5 µM] (inactive),
CCCC(=O)OC[C@@H](OC(=O)CCC)[C@@H](OC(=O)CCC)[C@H](Cn1c2nc(=O)[nH]c(=O)c-2nc2cc(C)c(C)cc21)OC(=O)CCC,-17.2% [at 42.5 µM] (inactive),
Nc1nc2ccccc2n1Cc1ccc(F)cc1,-8.92% [at 42.5 µM] (inactive),
CCCCN1C(=O)[C@@H]([C@H](O)C2CCCCC2)NC(=O)C12CCN(Cc1ccc(Oc3ccc(C(=O)O)cc3)cc1)CC2,-5.04% (inactive),
O=C(OCC1CO1)C1CCCCC1C(=O)OCC1CO1 (stereo not drawn),-14.6% (inactive),
CCN(C(=O)N(CC)c1ccccc1)c1ccccc1,-10.9% (inactive),
Cc1ccc(-n2nc(C(C)(C)C)cc2NC(=O)Nc2ccc(OCCN3CCOCC3)c3ccccc23)cc1,-10.8% [at 42.5 µM] (inactive),
Nc1c2ccccc2nc2ccccc12,-29.1% (inactive),
CC[C@@]1(O)C(=O)OCc2c1cc1n(c2=O)Cc2cc3c(CN(C)C)c(O)ccc3nc2-1,-15.1% [at 42.5 µM] (inactive),
Nc1ccc2cc(S(=O)(=O)O)cc(O)c2c1N=Nc1ccccc1C(F)(F)F,-9.49% (inactive),
CNCc1cc(F)ccc1Oc1ccc(Cl)c(Cl)c1,1.9% (inactive),
OCc1c[nH]c2ccccc12,-7.85% (inactive),
CC[C@@]1(O)C(=O)OCc2c1cc1n(c2=O)Cc2c-1nc1ccccc1c2/C=N/OC(C)(C)C,-24.6% [at 42.5 µM] (inactive),
Cc1cc(=O)oc2cc(N(C)C)ccc12,10.1% (inactive),
Nc1cc(C(F)(F)F)ccc1S,-17.8% [at 42.5 µM] (inactive),
C[C@H]1[C@H]2CC[C@H]3[C@@H]4CC=C5C[C@@H](N(C)C)CC[C@]5(C)[C@H]4CC[C@]23CN1C,-1.65% [at 42.5 µM] (inactive),
CCCCN(CCCC)c1ccc(C(=O)c2ccccc2C(=O)O)c(O)c1,-9.31% (inactive),
CCCCCCOC(=O)c1ccc(O)cc1,,30.7 µM (active) and 9.69 µM (active)
Cc1cc(O)c2ccccc2c1O,-35.1% [at 42.5 µM] (inactive),
COc1ccc(-c2ccc3cc(C(=O)O)ccc3c2)cc1C12CC3CC(CC(C3)C1)C2,8.22% [at 42.5 µM] (inactive),
O=C(Oc1cccc2cccnc12)c1ccccc1,-16.1% [at 42.5 µM] (inactive),
CCOC(=O)c1nc(C(Cl)(Cl)Cl)n(-c2ccc(Cl)cc2Cl)n1,-26.5% (inactive),

# Target: Thyrotropin receptor (Homo sapiens) (UniProt P16473)
# Assay: qHTS assay to identify small molecule agonists of the thyroid stimulating hormone receptor (TSHR) signaling pathway (AID 1224843); also: nearly all actives have a fitted effect of over 45% in size
# Details: TSHR-HEK293 cells, cAMP HTRF, agonist mode, 30 min; series mostly up to 92.4 µM; activation: at the top concentration
# Summary of the method: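 HEK293/TSHR, 800 cells/well; cpd 30 min RT; add cAMP-d2 + anti-cAMP-cryptate, 1 h RT; fluorescence read on plate reader. 15-pt titration, n=3.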
# Thyrotropin receptor (Homo sapiens), sequence (P16473 whole entry, looked up): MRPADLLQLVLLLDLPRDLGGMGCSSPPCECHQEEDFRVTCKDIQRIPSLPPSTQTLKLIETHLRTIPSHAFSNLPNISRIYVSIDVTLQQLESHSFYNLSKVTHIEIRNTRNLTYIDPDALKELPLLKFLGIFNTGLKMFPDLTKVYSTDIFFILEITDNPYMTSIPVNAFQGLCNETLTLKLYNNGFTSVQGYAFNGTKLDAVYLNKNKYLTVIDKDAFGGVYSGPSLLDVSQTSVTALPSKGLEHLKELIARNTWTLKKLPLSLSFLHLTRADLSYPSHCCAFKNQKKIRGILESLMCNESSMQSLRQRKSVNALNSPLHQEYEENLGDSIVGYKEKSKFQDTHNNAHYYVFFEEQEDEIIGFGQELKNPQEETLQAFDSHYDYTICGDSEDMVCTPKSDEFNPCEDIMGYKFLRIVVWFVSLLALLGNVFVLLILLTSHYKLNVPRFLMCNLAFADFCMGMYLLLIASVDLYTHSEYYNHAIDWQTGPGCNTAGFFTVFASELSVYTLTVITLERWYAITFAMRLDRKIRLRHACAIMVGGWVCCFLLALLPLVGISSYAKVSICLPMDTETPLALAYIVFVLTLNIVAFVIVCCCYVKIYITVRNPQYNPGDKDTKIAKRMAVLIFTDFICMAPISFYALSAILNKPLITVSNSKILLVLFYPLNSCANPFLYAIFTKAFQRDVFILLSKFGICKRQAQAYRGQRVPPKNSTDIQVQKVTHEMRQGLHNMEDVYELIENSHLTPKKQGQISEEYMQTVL
Compound,activation,Potency
CSc1ccc(/C=C2/C(C)=C(CC(=O)O)c3cc(F)ccc32)cc1,0.973% [at 42.5 µM] (inactive),
CC(C)c1ccc2c(c1)CC[C@H]1[C@](C)(CN)CCC[C@]21C,2.36% (inactive),
CCOc1ccc2nc3cc(N)ccc3c(N)c2c1,-3.81% [at 42.5 µM] (inactive),
CCCC(=O)OC[C@@H](OC(=O)CCC)[C@@H](OC(=O)CCC)[C@H](Cn1c2nc(=O)[nH]c(=O)c-2nc2cc(C)c(C)cc21)OC(=O)CCC,3.93% [at 42.5 µM] (inactive),
COc1cccc(N)c1,-4.23% (inactive),
Nc1nc2ccccc2n1Cc1ccc(F)cc1,-1.21% [at 42.5 µM] (inactive),
CCCCN1C(=O)[C@@H]([C@H](O)C2CCCCC2)NC(=O)C12CCN(Cc1ccc(Oc3ccc(C(=O)O)cc3)cc1)CC2,-4.4% (inactive),
CCC(CN)=C(c1ccccc1)c1ccccc1,-13.4% [at 42.5 µM] (inactive),
Nc1ccc2c3c(cccc13)-c1ccccc1-2,-1.68% (inactive),
O=C(OCC1CO1)C1CCCCC1C(=O)OCC1CO1 (stereo not drawn),-3.35% (inactive),
CCN(C(=O)N(CC)c1ccccc1)c1ccccc1,,61.1 µM (active)
Nc1c2ccccc2nc2ccccc12,-0.313% [at 42.5 µM] (inactive),
CCCCCCCCS(=O)C(C)Cc1ccc2c(c1)OCO2 (stereo not drawn),-4.96% (inactive),
c1cc(C(c2ccc(OCC3CO3)cc2)c2ccc(OCC3CO3)cc2)ccc1OCC1CO1 (stereo not drawn),-11.7% (inactive),
CC[C@@]1(O)C(=O)OCc2c1cc1n(c2=O)Cc2cc3c(CN(C)C)c(O)ccc3nc2-1,6.68% [at 42.5 µM] (inactive),
CNCc1cc(F)ccc1Oc1ccc(Cl)c(Cl)c1,,54.5 µM (active)
CC[C@@]1(O)C(=O)OCc2c1cc1n(c2=O)Cc2c-1nc1ccccc1c2/C=N/OC(C)(C)C,-4.84% [at 42.5 µM] (inactive),
Cc1cc(=O)oc2cc(N(C)C)ccc12,6.1% (inactive),
C[C@H]1[C@H]2CC[C@H]3[C@@H]4CC=C5C[C@@H](N(C)C)CC[C@]5(C)[C@H]4CC[C@]23CN1C,8.34% [at 42.5 µM] (inactive),
CCCCCCCCOC(=O)c1ccc(O)cc1,,inactive
CCCCN(CCCC)c1ccc(C(=O)c2ccccc2C(=O)O)c(O)c1,-13.9% (inactive),
CCCCCCOC(=O)c1ccc(O)cc1,,inactive
Cc1cc(O)c2ccccc2c1O,-1.1% [at 42.5 µM] (inactive),
O=C1CCCc2c1cc1ccc3cccc4ccc2c1c34,-17.5% (inactive),
O=C(Nc1cccc(C(F)(F)F)c1)c1cc(Br)cc(Br)c1O,25.3% (inactive),
COc1ccc(-c2ccc3cc(C(=O)O)ccc3c2)cc1C12CC3CC(CC(C3)C1)C2,-0.968% [at 42.5 µM] (inactive),
O=C(Oc1cccc2cccnc12)c1ccccc1,-4.46% [at 42.5 µM] (inactive),
OCCCCCCCCCCCCBr,10.2% (inactive),
